Source: PubChem BioAssay
Pf growth 48h – P. falciparum growth inhibition at 48 hours (one generation). P. falciparum luciferase growth in erythrocytes, 48 h. Potency, µM (titrated, usually from 28.7 µM), actives largely listed as inhibitors. actives 5.9% (n = 310,000). AID 504832
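Luciferase-expressing parasites in RBCs, 2% Hct / 0.1% parasitemia final; RPMI 1640 + 0.5% Albumax; 37 C, 5% CO2, one generation; luminescence read-out, lower signal = inhibition.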
NS1 function inh – blocks influenza NS1 protein function; Potency, µM (top dose mostly 46.1 µM); AID 2326; actives 0.4% (n = 270,000); calls by dose curve; further: actives are rising curves; nearly all actives have a fitted effect of over 50% in size
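Read-out: OD600 growth recovery of NS1-expressing budding yeast. Cells grown overnight at 30C in -URA glucose medium, washed, resuspended and diluted 1:100 in 2% galactose assay medium, pH 6.0. Same strain lacking NS1 served as positive control.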
Cycloheximide cs – counter-screen hit for Shiga toxin inhibitors, cycloheximide; cell reporter, cycloheximide protein synthesis inhibition counterscreen; max response, %; actives 12% (n = 300,000); in the data active means max response mostly above about 13%, no sharp cut-off; inactive means mostly below about 14%; further: read at 38.3 µM for the half of the compounds with a filed dose
SARS PLpro yeast – blocks SARS-CoV papain-like protease in a yeast assay. actives 0.19% (n = 330,000). S. cerevisiae expressing SARS-CoV PLpro, growth rescue. Potency, µM (doses to about 32.9 µM), most hits filed as activators; calls by dose curve; further: nearly all actives have a fitted effect of over 55% in size
Pf growth 96h – P. falciparum growth inhibition at 96 hour, primary screen for plastid delayed-death inhibitors; P. falciparum luciferase reporter growth, 96 h; Potency, µM (titrated, usually from 28.7 µM), actives largely listed as inhibitors; actives 6.9% (n = 320,000)
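96 h incubation, 37 C, 5% CO2, of luciferase-reporter P. falciparum-infected RBCs (2% hematocrit, 0.05% parasitemia final) with test compounds; endpoint luminescence.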
Shiga inhibitor – Shiga toxin inhibition. AID 2315. Vero cells, Shiga toxin protein synthesis inhibition reporter. inhibition, % at 38.7 µM. actives 9.2% (n = 290,000); in the data active means inhibition mostly above about 28%, no sharp cut-off; inactive means mostly below about 43%
A number is an active result. Rows were chosen to be rich in hits. Some 21% of all compounds tested hit in one or more screens of this group. Unless noted, the call rests on the fitted dose curve; in most records, active means well fitted inhibition curve with a large enough effect; inconclusive means small, poorly fitted or top-dose-only effect, or another doubt; inactive means no such curve, though single readings can be large or run the other way.

Screening N#Cc1ccccc1S(=O)(=O)Nc1ccc2c(c1)OCCO2 returned Pf growth 48h inactive, NS1 function inh inactive, Cycloheximide cs inactive, SARS PLpro yeast inactive, Pf growth 96h inconclusive and Shiga inhibitor inactive.
`O=C(NCc1ccco1)/C(=C\c1ccco1)NC(=O)c1ccco1` gave Pf growth 48h inactive, NS1 function inh inconclusive, Cycloheximide cs inactive, SARS PLpro yeast inactive, Pf growth 96h inactive and Shiga inhibitor inactive.
For CC1CCN(C(=O)C2CCCN(c3ncnc4c3nc3n4CCCCC3)C2)CC1 (stereo unspecified) the results were Pf growth 48h inactive, NS1 function inh inactive, Cycloheximide cs inactive, SARS PLpro yeast inconclusive, Pf growth 96h 9.28µM and Shiga inhibitor inactive.
Screening O=C(NCCSc1ccc(Br)cc1)c1ccc2nc[nH]c2c1 returned Pf growth 48h inactive, NS1 function inh inactive, Cycloheximide cs 21, SARS PLpro yeast inactive, Pf growth 96h inactive and Shiga inhibitor inactive.
`CC(C)CN(C(=O)COC(=O)COc1ccc2c(c1)CCC2)c1c(N)n(Cc2ccccc2)c(=O)[nH]c1=O` gave Pf growth 48h inactive, SARS PLpro yeast inactive and Pf growth 96h inactive.
For Cc1ccc(S(=O)(=O)/N=C2\C=C(Nc3ccc(O)cc3)C(=O)c3ccccc32)cc1 the results were SARS PLpro yeast inactive.
For COc1cc2c(c3oc(-c4ccccc4)cc(=O)c13)C=CC(C)(C)O2 the results were Pf growth 48h inconclusive, NS1 function inh inactive, Cycloheximide cs 25, SARS PLpro yeast inactive, Pf growth 96h inconclusive and Shiga inhibitor 37.
Screening COc1ccc(-c2noc(-c3ccco3)n2)cc1OC returned Pf growth 48h inactive, NS1 function inh inactive, Cycloheximide cs 43, Pf growth 96h inconclusive and Shiga inhibitor 139.
For CNc1sc(C(=O)c2ccccc2F)c(N)c1-c1nc2ccccc2s1 the results were NS1 function inh inactive, Cycloheximide cs 19, SARS PLpro yeast inactive, Pf growth 96h inconclusive and Shiga inhibitor 64.
CCOc1cc(/C=N/NC(=O)c2ccccc2-n2cccc2)ccc1O was read as Pf growth 48h inactive, SARS PLpro yeast inactive and Pf growth 96h inactive.
For C=CCNC(=O)/C(C#N)=C/c1c(N2CCN(c3ccc(OC)cc3)CC2)nc2c(C)cccn2c1=O the results were Pf growth 48h 13.1µM, NS1 function inh inactive, Cycloheximide cs inactive, SARS PLpro yeast inactive, Pf growth 96h inconclusive and Shiga inhibitor inactive.
For COC(=O)c1cc2c(=O)c3ccccc3oc2nc1/C=C/N(C)C the results were Pf growth 48h inactive, NS1 function inh inactive, Cycloheximide cs 19, SARS PLpro yeast inactive, Pf growth 96h inactive and Shiga inhibitor inactive.
Screening CN(CC(=O)Nc1cccc(F)c1)C(=O)CNS(=O)(=O)c1ccc(N(C)C)c([N+](=O)[O-])c1 returned Pf growth 48h inactive, SARS PLpro yeast inactive and Pf growth 96h inactive.
Screening O=C(CCCOc1ccc(Cl)cc1Cl)NCCCO returned Pf growth 48h inactive, NS1 function inh inactive, Cycloheximide cs inactive, SARS PLpro yeast inactive, Pf growth 96h inconclusive and Shiga inhibitor inactive.
`CN1[C@@H](c2ccccc2)CC(=NO)C[C@H]1c1ccccc1` gave NS1 function inh inactive.
For CN=C1SC(CC(=O)Nc2ccc(F)cc2F)C(=O)N1/N=C/c1ccc(OC(F)F)c(OC)c1 (stereo unspecified) the results were Pf growth 48h inactive, NS1 function inh inactive, Cycloheximide cs inactive, SARS PLpro yeast inactive, Pf growth 96h inactive and Shiga inhibitor inactive.
Cn1ccc(C(=O)Nc2cccnc2Cl)n1 was read as Pf growth 48h inactive, NS1 function inh inactive, Cycloheximide cs inactive, SARS PLpro yeast inactive, Pf growth 96h inactive and Shiga inhibitor inactive.
`COCc1cc(=O)[nH]c(SCC(=O)c2ccccc2)n1` gave Pf growth 48h 2.1µM, NS1 function inh inactive, Cycloheximide cs inactive, SARS PLpro yeast inactive, Pf growth 96h inactive and Shiga inhibitor inactive.
CCN(CC)c1ccc(/C=N/NC(=O)c2cccc(S(=O)(=O)Nc3ccccc3OC)c2)c(O)c1 was read as Pf growth 48h 9.3µM, NS1 function inh inactive, Cycloheximide cs inactive, SARS PLpro yeast 1.8µM, Pf growth 96h 12µM and Shiga inhibitor inactive.
`CCOC(=O)CC1CCCCN1C(=O)c1ccc2nc(CCOC)oc2c1` (stereo unspecified) gave Pf growth 48h inactive, NS1 function inh inactive, Cycloheximide cs inactive, SARS PLpro yeast inactive, Pf growth 96h inactive and Shiga inhibitor inactive.
For Cc1nn(-c2ccccc2)c(Cl)c1/C=C1\SC(=S)N(C)C1=O the results were Pf growth 48h inactive, NS1 function inh inactive, Cycloheximide cs inactive, SARS PLpro yeast inactive, Pf growth 96h inconclusive and Shiga inhibitor inactive.
Screening Cc1cc(C)c2sc(N(CCCN(C)C)C(=O)c3ccc(S(=O)(=O)N(C)C4CCCCC4)cc3)nc2c1 returned Pf growth 48h 10.4µM, SARS PLpro yeast inactive and Pf growth 96h inconclusive.
Screening CCN=c1scc(-c2ccccc2)n1/N=C/c1ccccn1 returned Pf growth 48h inactive, NS1 function inh inactive, Cycloheximide cs 41, SARS PLpro yeast inactive, Pf growth 96h inactive and Shiga inhibitor 78.
`Cc1nn(Cc2cccc(C(=O)Nc3ccn(Cc4c(F)c(F)cc(F)c4F)n3)c2)c(C)c1[N+](=O)[O-]` gave NS1 function inh inactive, Cycloheximide cs inactive, SARS PLpro yeast inactive, Pf growth 96h 13µM and Shiga inhibitor inactive.
`Cc1cc(=O)[nH]c(Nc2ccc(N(C)C)cc2)n1` gave Pf growth 48h inactive, NS1 function inh inactive, Cycloheximide cs inactive, SARS PLpro yeast inactive, Pf growth 96h inactive and Shiga inhibitor inactive.
Screening c1ccc(CO/N=C(\c2ccc(C3CC3)nc2)C2CC2)cc1 returned Pf growth 48h inactive, NS1 function inh inactive, Cycloheximide cs inactive, SARS PLpro yeast inactive, Pf growth 96h inconclusive and Shiga inhibitor inactive.
For Cc1cccc(C)c1N1CCN(c2nc(N(C)C)oc(=O)c2C#N)CC1 the results were Pf growth 48h inconclusive, NS1 function inh inactive, Cycloheximide cs inactive, SARS PLpro yeast inactive, Pf growth 96h inactive and Shiga inhibitor inactive.
Screening FC(F)(F)c1ccccc1-n1c(-c2ccco2)n[nH]c1=S returned Pf growth 48h inactive, NS1 function inh inactive, Cycloheximide cs 21.3, SARS PLpro yeast inactive, Pf growth 96h inactive and Shiga inhibitor 29.8.
Screening CCOc1ccc(CCNC(=O)C2CCCN(S(=O)(=O)N3CC(C)CC(C)C3)C2)cc1OCC (stereo unspecified) returned Pf growth 48h inconclusive, NS1 function inh inactive, Cycloheximide cs inactive, SARS PLpro yeast inactive, Pf growth 96h inactive and Shiga inhibitor inactive.
`CCCCCCCCNC(=O)/C(C#N)=C/c1ccc2c(c1)OCCO2` gave Pf growth 48h inactive, NS1 function inh inactive, Cycloheximide cs inactive, SARS PLpro yeast inactive, Pf growth 96h inactive and Shiga inhibitor inactive.
Screening CC1CN(S(=O)(=O)c2ccc(C(=O)OCc3ccc(C#N)cc3)cc2)CC(C)O1 (stereo unspecified) returned Pf growth 48h inconclusive, SARS PLpro yeast inactive and Pf growth 96h inconclusive.
